# Assay outcomes deposited in PubChem BioAssay by National Center for Advancing Translational Sciences (NCATS).
# IL1B secr inh – qHTS for Inhibitors of Inflammasome Signaling: IL-1-beta AlphaLISA Primary Screen. THP-1 LPS/ATP IL-1B secretion, AlphaLISA, 16 h; hits give low values. activity change, % at 57.5 µM. actives 4.7% (n = 360,000); in the data active = activity change below about -50%; inconclusive = mostly about -30% to -49%
#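 THP-1 cells pretreated 1 hr with compounds (up to 57.5 uM final), then stimulated with LPS (250 ng/mL final) plus ATP (1.25 mM final); secreted IL-1B measured by AlphaLISA after 16 hr, decreased signal indicating inhibition.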
# DT40 TDP1 no CPT – qHTS for Inhibitors of human tyrosyl-DNA phosphodiesterase 1 (TDP1): qHTS in cells in absence of CPT; DT40 Tdp1-/- hTDP1 cells, no CPT, ATP luminescence, 48 h; Potency, µM (doses to about 46.2 µM), for inactives: top-dose activity change, negative = growth inhibition, actives largely listed as inhibitors; actives 15% (n = 420,000); AID 686978, 2013; note: potency is the fitted concentration of half-maximal effect; nearly all actives have a fitted effect of over 55% in size
#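 Readout: luminescence from CellTiter-Glo after 30 min in the dark at RT. Cells: DT40 Tdp1-/- with stable hTDP1, 400/well. Exposure: compounds alone, ≥48 hr, 37 °C.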
# TDP1 cell CPT – qHTS for Inhibitors of human tyrosyl-DNA phosphodiesterase 1 (TDP1): qHTS in cells in presence of CPT. chicken DT40 Tdp1-/-;hTDP1 cells + 20 nM CPT, ATP luminescence, 48 h. Potency, µM (series often up to 46.2 µM), without a hit: at the top dose activity change, negative = growth inhibition, actives largely listed as inhibitors. actives 12% (n = 420,000); note: potency is the fitted concentration of half-maximal effect; nearly all actives have a fitted effect of over 55% in size
#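 Cell growth measured by CellTiter-Glo luminescence after a minimum 48 h, 37 C compound exposure with 20 nM CPT in Tdp1-knockout DT40 cells stably expressing hTDP1, seeded 400/well; qHTS titration format.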
# HT1080 IDH1KD tx – qHTS for induction of synthetic lethality in tumor cells producing 2HG: qHTS for the HT-1080-IDH1KD cell line; actives 2% (n = 360,000); HT-1080 IDH1 knockdown viability, ATP luminescence, 48 h; Potency, µM (titrated, usually from 46.1 µM), without a hit: top-dose activity, negative = toxicity, usual class: cytotoxic; AID 686971, 2013;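 note: potency is the fitted concentration of half-maximal effect; 0% = DMSO wells and -100% = cell-free medium wells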
#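 % activity derives from luminescence (CellTiter-Glo), normalised to DMSO and no-cell wells. HT-1080-IDH1KD cells, 750/well, had 48 h compound exposure at 37 °C.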
# ALOX12 inh – Primary qHTS assay for inhibitors of human arachidonate 12S-lipoxygenase (ALOX12): Round 2. Potency, µM (doses to about 108 µM), inactives show at the highest dose activity change, negative = inhibition, actives largely listed as inhibitors. purified 12hLO, xylenol orange hydroperoxide absorbance. actives 1.1% (n = 580,000). Polyunsaturated fatty acid lipoxygenase ALOX12 (Homo sapiens), P18054; note: potency is the fitted concentration of half-maximal effect
# Target sequence (P18054 whole entry, looked up): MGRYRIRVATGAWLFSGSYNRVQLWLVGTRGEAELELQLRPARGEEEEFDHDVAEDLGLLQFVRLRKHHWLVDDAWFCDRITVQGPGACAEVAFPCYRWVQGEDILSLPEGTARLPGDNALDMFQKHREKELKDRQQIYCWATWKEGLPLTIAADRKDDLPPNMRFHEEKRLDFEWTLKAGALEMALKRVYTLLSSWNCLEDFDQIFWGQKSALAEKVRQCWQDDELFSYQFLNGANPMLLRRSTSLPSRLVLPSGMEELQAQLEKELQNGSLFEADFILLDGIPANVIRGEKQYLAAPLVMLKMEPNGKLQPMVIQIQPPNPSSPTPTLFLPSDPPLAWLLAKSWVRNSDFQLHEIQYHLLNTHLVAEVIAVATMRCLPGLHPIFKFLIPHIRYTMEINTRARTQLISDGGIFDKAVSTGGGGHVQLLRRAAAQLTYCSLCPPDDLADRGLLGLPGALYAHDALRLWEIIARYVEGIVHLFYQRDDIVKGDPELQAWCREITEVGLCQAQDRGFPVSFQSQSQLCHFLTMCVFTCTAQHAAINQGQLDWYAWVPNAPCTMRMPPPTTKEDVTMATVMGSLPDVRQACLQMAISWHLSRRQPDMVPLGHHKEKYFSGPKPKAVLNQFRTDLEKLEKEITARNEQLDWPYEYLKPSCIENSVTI
#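 Hydroperoxide product was detected by ferrous iron/xylenol orange as the 573 to 405 nm absorbance ratio. Arachidonic acid at 40 uM (final) was turned over for 30 min at room temperature by 150 nM human 12hLO, pH 7.0 Hepes buffer, after 15 min compound preincubation.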
# HT1080-NT tox – qHTS for induction of synthetic lethality in tumor cells producing 2HG: qHTS for the HT-1080-NT fibrosarcoma cell line. AID 686970, 2013. actives 1.6% (n = 360,000). HT-1080-NT fibrosarcoma viability, CellTiter-Glo ATP luminescence, 48 h. Potency, µM (highest dose often 46.1 µM), for the others: at the top dose activity, negative = less viability, actives largely listed as cytotoxic;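 note: NT is the 2HG producing partner of a matched IDH1 knockdown line; potency is the fitted concentration of half-maximal effect; 0% = DMSO-treated cells and -100% = media-only wells without cells; nearly all actives have a fitted effect of over 55% in size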
#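 Toxicity toward the 2HG-producing NT line was scored as %Activity, normalised to DMSO and no-cell wells, from CellTiter-Glo luminescence after 48 hours' treatment.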
# The depositor's hits bear a star; i = inactive; ? = inconclusive; nt = not tested or not shown; [ ] = dose if it differs, or a comment. Many of the other results were omitted from the sample, so hits are more common in it than they were. Unless noted, calls come from the whole dose curve; as a rule, active = well fitted curve in the direction sought with a large enough effect; inconclusive = small, poorly fitted or top-dose-only effect, or another doubt; inactive = no such curve, though single readings can be large; an effect the other way counts as inactive or inconclusive. Unless noted, % is set by controls: 0 for no effect and ±100 for the full control effect.
SMILES,IL1B secr inh,DT40 TDP1 no CPT,TDP1 cell CPT,HT1080 IDH1KD tx,ALOX12 inh,HT1080-NT tox
CCC(C)(C)C1CCC2(CC1)NC(=O)N(CC(=O)N(C)Cc1ccc3c(c1)OCCO3)C2=O (stereo unspecified),-17.4,20.6µM*,?,11.7%,0.0%,4.0%
CN(C)S(=O)(=O)Nc1cc(Cl)cc(Cl)c1,44.0,?,18.4µM*,16.2%,-8.8%,1.4%
Cc1cccc(Nc2nnc(SCC(=O)Nc3ccccc3[N+](=O)[O-])s2)c1,7.3,16.4µM*,?,-15.6%,-6.7%,-10.6%
COc1ccc(C(=O)N2CCCCC2c2cc(C(=O)Nc3ccc(OC)cc3C)no2)cc1 (stereo unspecified),-4.7,?,?,0.0%,-18.0%,10.1%
CCOC(=O)C1=C(CS(=O)(=O)c2ccc(Br)cc2)NC(=O)NC1c1ccccc1 (stereo unspecified),nt,?,20.6µM*,nt,-22.0%,nt
CCOc1ccc2oc(=O)cc(CN3CCN(c4cc(C)ccc4C)CC3)c2c1,nt,16.4µM*,14.6µM*,nt,-21.1%,nt
COc1ccc(C(=O)NCC2CCN(C(=O)C(=O)c3cccs3)CC2)cc1,nt,nt,nt,nt,-0.1%,nt
CC(=O)c1c(C(C)=O)c(C)n(-c2cccc([N+](=O)[O-])c2)c1C,-4.9,0.2%,-0.3%,-4.5%,0.6%,-6.2%
COc1cccc(-c2oc3c(c2C#CC2(N)CCCCC2)C(O)CCC3)c1 (stereo unspecified),-11.1,18.4µM*,18.4µM*,?,?,16.4µM*
CCOC(=O)C1=CCN(S(=O)(=O)c2ccccc2C)C1c1cccc(F)c1 (stereo unspecified),49.8,16.4µM*,?,-18.4%,-14.9%,5.1%
CCOC(=O)C1=C(N)N(c2ccccc2)C(=O)C1,18.4,16.4µM*,7.31µM*,17.5%,18.6%,13.7%
Cc1[nH]c2ccccc2c1/C=C(/C#N)C(=O)NC1CC1,nt,nt,nt,nt,-51.2%,nt
O=C(COc1ccc2c(=O)c(Oc3ccc(F)cc3)coc2c1)Nc1ccccc1Br,nt,nt,nt,nt,-0.7%,nt
O=C(Cc1noc(C(=O)NCC2CC2)n1)Nc1cccc2ncccc12,nt,nt,nt,nt,7.6%,nt
CCOc1ccc(-c2nc(C3CC(=O)N(c4ccc(Cl)cc4)C3)no2)cc1OCC (stereo unspecified),nt,nt,nt,nt,12.9%,nt
O=C(c1coc(=O)c(Br)c1)N1CCOCC1,-6.6,5.17µM*,5.17µM*,4.8%,470.5%,5.7%
O=C(O)CSc1cc(NS(=O)(=O)c2cccc([N+](=O)[O-])c2)c2ccccc2c1O,-86.4*,1.84µM*,2.31µM*,18.4µM*,?,13µM*
COc1ccc2[nH]cc(C(=O)C(=O)N3CCCCC3)c2c1,-16.3,-3.0%,-10.5%,-6.7%,-15.4%,-3.0%
Cc1cc(=O)oc2cc(OCC(=O)NCCc3ccc(F)cc3)ccc12,nt,nt,nt,nt,10.7%,nt
Cc1ccc(N2CCN(S(=O)(=O)c3ccccc3Cl)CC2)cc1Cl,nt,nt,nt,nt,28.5%,nt
COc1cc(O)c(C(=O)c2ccccc2)cc1S(=O)(=O)O,nt,4.8%,1.2%,nt,?,nt
CCN(Cc1ccccc1)c1cc2c(c3c1ccn3C)C1CCC2C1 (stereo unspecified),-6.0,23.1µM*,23.1µM*,-5.9%,?,0.2%
C[N+](C)(C)CCSSCC[N+](C)(C)C,nt,nt,nt,nt,3.98µM*,nt
Cc1cccc(C)c1NC(=O)COc1ccc2c(C)c(Cc3ccccc3)c(=O)oc2c1C,27.2,?,16.4µM*,6.6%,-20.9%,5.3%
CN(C)c1ccc(C(=S)N2CCCC2)cc1Br,9.1,?,?,?,56.7%,26.7%
SMILES,IL1B secr inh,DT40 TDP1 no CPT,TDP1 cell CPT,HT1080 IDH1KD tx,ALOX12 inh,HT1080-NT tox
Cc1c(CN2CCOc3c(O)cc(-c4nc5ccccc5s4)cc3C2)cnn1C,nt,?,-4.4%[9.04 µM],nt,-6.8%,nt
COc1cccc(CN2CC[C@H]3C(=O)NCCCCCCN(Cc4ccncc4)[C@@H]3C2)c1,nt,nt,nt,nt,142.8%,nt
O=C(NCc1cccc(Cl)c1)c1cccc(OC2CCN(C(=O)C3CC3)CC2)c1,i,20.6µM*,29.1µM*,-11.8%,8.8%,?
c1ccc(C2CNCCc3ccccc32)cc1 (stereo unspecified),0.0,-14.2%,?,-2.6%,11.5%,-18.0%
Cc1ccc2nc(SCC(=O)Nc3cc(C(C)(C)C)nn3-c3ccccc3)[nH]c2c1,-13.4,-1.4%,?,?,-2.2%,-23.9%
S=C(NCCN1CCOCC1)Nc1cccc2ccccc12,34.5,4.4%,9.0%,15.3%,-15.3%,5.3%
CCCCC1CCC(C(=O)NCC(c2ccco2)N2CCOCC2)CC1 (stereo unspecified),nt,nt,nt,nt,-5.0%,nt
COc1ccc(CC(=O)Nc2nc(-c3nc4ccccc4s3)cs2)cc1,nt,nt,nt,nt,-8.4%,nt
CCc1noc(CC2CCOC3(CCN(S(=O)(=O)c4ccccc4Cl)CC3)C2)n1 (stereo unspecified),nt,nt,nt,nt,12.7%,nt
COC(=O)CN1C(=O)[C@@H]2C[C@@H](O)CN2C2(CN(Cc3ccc(F)cc3)C2)C1=O,nt,nt,nt,nt,41.3%[176 µM],nt
O=C(c1ccsc1)N1CCCCCC1c1nc(-c2cccnc2)no1 (stereo unspecified),nt,nt,nt,nt,0.5%,nt
Cc1cccc(C(=O)Nc2sc(C(=O)N3CCCC3)c(C)c2C#N)c1,-17.0,?,?,-0.1%,-4.7%,3.2%
CC(C)(C)[C@H]1COC(=O)[C@H](NC(=O)OCC2c3ccccc3-c3ccccc32)C/C=C\C[C@@H](CC(=O)N[C@H](CO)Cc2ccccc2)C(=O)N1,7.8,8.2µM*,7.31µM*,0.9%,-13.0%,-20.6%
